According to PubChem BioAssay (NCATS):
Where “and” joins values, the source holds several entries; their conditions need not be identical. Equal values may be shown once. Results filed as inconclusive are left out. Where a call stands in place of a potency, no number is given. Calls of active or inactive are those of the source. Unless noted, calls follow the shape of the dose curve; as a rule, active = well fitted curve in the direction sought with a large enough effect; inconclusive = small, poorly fitted or top-dose-only effect, or another doubt; inactive = no such curve, though single readings can be large; an effect the other way counts as inactive or inconclusive.

What was measured:
[1] = target: D(1A) dopamine receptor (Homo sapiens) (UniProt P21728); test: HTS Assay for Allosteric Agonists of the Human D1 Dopamine Receptor: Primary Screen for Potentiators (AID 488982)
In short: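 Tetracycline-induced HEK293 Trex D1 cells with forced coupling to calcium, loaded with no-wash calcium dye; kinetic fluorescence read 180 s after compound addition for agonism, then a further 180 s after an EC20 dopamine challenge for potentiation.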

[2] = Validation screen for small molecules that induce genotoxicity in human embryonic kidney (HEK293T) cells expressing luciferase-tagged ELG1 (AID 493106)
In short: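 ELG1-luciferase reporter readout (ONE-Glo, 30 min, room temperature) after 16 hr compound treatment at 37 °C of HEK293T cells at 2,000 per well. Rising luminescence flags genotoxic stress.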

[3] = target: ATPase family AAA domain-containing protein 5 (Homo sapiens) (UniProt Q96QE3); test: Validation screen for small molecules that inhibit ELG1-dependent DNA repair in human embryonic kidney (HEK293T) cells expressing luciferase-tagged ELG1 (AID 493107);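 also: series mostly up to about 46 µM; inhibitors lower the ELG1-luciferase luminescence signal; nearly all actives have a fitted effect of over 70% in size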
In short: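 Luciferase read-out, ONE-Glo, 30 min at room temperature, follows 16 h co-exposure at 37 C of compound and the DNA-damaging agent 5-fluorouridine. Cells: HEK293T with ELG1-luciferase fusion, 2,000 per well, DMSO as vehicle.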

[4] = target: Thyrotropin-releasing hormone receptor (Homo sapiens) (UniProt P34981); test: qHTS for Small Molecule Agonists and Allosteric Enhancers of Human TRH Receptor: Validation Screen for Agonists (AID 493127;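 active = calcium activation more than 3 SD above the typical response in the agonist read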;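 also: intracellular calcium rise by fluo-8 fluorescence before TRH EC20 addition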); conditions: TRH receptor agonist cell assay; at 2 µM; stronger effect = higher value
In short: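 Compound-evoked intracellular calcium release in fluo-8-loaded TRHR cells, read kinetically on FDSS (Ex 480/Em 530, 1 s/cycle) after 23 nL pintool transfer. Agonist phase preceded 10 nM TRH EC20 addition.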

[5] = Nrf2 qHTS screen for inhibitors: Validation (AID 493153; active = well fitted inhibition curve with a large enough effect in the main read-out, with a control signal flat, not every such curve was filed as active); conditions: viability change: measured here: cytotoxicity max response
In short: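 Concentration-response on A549 ARE_Fluc reporter cells exposed 18-24 h at 37 C, 5% CO2. Cytotoxicity read first by CellTiter-Fluor fluorescence (Ex 405/Em 525), then Nrf2 inhibition by BugLite luminescence after 15 min.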

[6] = qHTS for Inhibitors of Cell Surface uPA Generation: Validation Assay (AID 493164);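 also: RAW 264.7 macrophage cells exposed to compound for 18 h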
In short: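 ATP-Lite luminescence read-out: ATP remains high when uPA activity-dependent LF translocation into the cytoplasm is blocked. RAW 264.7 cells, 18 h compound exposure at 37 C; 7-point titration, 2.45 nM to 38.3 uM final.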

[7] = target: Galactokinase (Homo sapiens) (UniProt P51570); test: qHTS Validation Assay for Inhibitors of Human Galactokinase (GALK) (AID 493189)
In short: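 GALK (5 nM) with 35 uM ATP and 100 uM galactose in HEPES pH 8.0 with MgCl2, NaCl, DTT and BSA. Reaction ran 1 h at room temperature. Residual ATP read by Kinase-Glo Plus luminescence.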

[8] = Validation screen for small molecules that induce DNA re-replication in SW480 colon adenocarcinoma cells (AID 504364)
In short: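 Image-based DNA content read-out: Hoechst stain 40 min, total nuclear fluorescence intensity (ex 405 nm, em 500-530 nm) after 48 h compound exposure of 250 SW480 cells/well at 37 C, 5% CO2, versus DMSO vehicle.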

[9] = target: Peptidyl-prolyl cis-trans isomerase NIMA-interacting 1 (Homo sapiens) (UniProt Q13526); test: qHTS Validation Assay to Find Inhibitors of Pin1 (AID 504536; active = well fitted inhibition curve with a large enough effect in the polarisation, with a control signal flat, not every such curve was filed as active; the % refers to the polarisation)
In short: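 Fluorescence polarization competition: compounds (titration) displace HiFluor-488-labeled Pin1-1b peptide from Pin1 (0.3 uM final) in pH 7.5 HEPES buffer with DTT, 10 min at room temperature; %Activity normalized to no-enzyme wells, curves fitted.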

[10] = target: Phosphoglycerate kinase, glycosomal (Trypanosoma brucei brucei) (UniProt P07378); test: qHTS Validation Assay to Find Inhibitors of Phosphoglycerate Kinase (AID 504547)
In short: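 Compounds are pinned into the substrate/PGK mixture, and GAPDH (100nM final) is added to start the reaction by producing 1,3-BPG. After 60 minutes at room temperature, Kinase-Glo Plus is added and luminescence is measured 10 minutes later.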

[11] = target: phosphoglycerate mutase (Leishmania major) (UniProt Q4Q090); test: qHTS Validation Assay to Find Inhibitors of Phosphoglycerate Mutase (AID 504548);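 also: end-point luminescence from Kinase-GloPlus after the PGAM reaction; series mostly up to about 58 µM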
In short: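 Inhibition of L. major PGAM was assessed by Kinase-GloPlus luminescence following a 45-minute room-temperature reaction with enzyme at 1.25nM final.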

[12] = Inducers of the Endoplasmic Reticulum Stress Response (ERSR) in human glioma: Validation (AID 504836)
In short: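 Stably transfected U87-MG glioma cells carrying a GRP78-based luciferase sensor; 16 h compound incubation. Luminescence end-point read 10 min after Bright-Glo addition at room temperature.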

[13] = target: Ubiquitin carboxyl-terminal hydrolase 1 (Homo sapiens) (UniProt O94782); test: Inhibitors of USP1/UAF1: Pilot qHTS (AID 504865); also: nearly all actives have a fitted effect of over 35% in size; also: potency is read from the fitted curve at half-maximal effect
In short: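 USP1/UAF1 complex at 1 nM preincubated 15 min at room temperature with compound, then Ub-Rho substrate added at 150 nM final. Fluorescence (480/540 nm) read kinetically in 50 mM HEPES pH 7.8, 0.5 mM EDTA, 1 mM TCEP, 0.1 mg/ml BSA, 0.01% Tween-20.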

[14] = qHTS for Inhibitors of ATXN expression: Validation of Cytotoxic Assay (AID 588349)
In short: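 Cytotoxicity counter-screen: ATP-based luminescent viability (CellTiter Glo) after 72 hr exposure of HEK293 cells to a compound titration at 37 degrees C.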

[15] = qHTS for Inhibitors of ATXN expression: Validation (AID 588378); also: nearly all actives have a fitted effect of over 75% in size; also: potency is read from the fitted curve at half-maximal effect
In short: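 HEK293 cells carrying ATXN2-firefly luciferase reporter, treated with compound 24 h at 37 °C. Viability read first by CellTiter-Fluor (405/525 nm), then reporter expression by Bright-Glo luminescence; controls were a known ATXN2 expression inhibitor and a luciferase inhibitor.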

[16] = target: ATP-dependent 6-phosphofructokinase (Trypanosoma brucei brucei) (UniProt O15648); test: qHTS Assay to Find Inhibitors of T. brucei phosphofructokinase: hit validation (AID 492961);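 also: luminescence reports ADP formed as PFK phosphorylates fructose-6-phosphate with ATP; series mostly up to about 51 µM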
In short: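 Inhibition of parasite PFK is measured as reduced ADP formation, quantified via luciferase after ATP depletion. Assay used 0.1 mM ATP, 0.5 mM F6P, 1.25 nM enzyme, 45 min incubation.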

[17] = target: D(1A) dopamine receptor (Homo sapiens) (UniProt P21728); test: HTS Assay for Allosteric Agonists of the Human D1 Dopamine Receptor: Primary Screen for Antagonists (AID 488983);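 also: calcium flux response to an EC80 dopamine challenge measured with no-wash dye; nearly all actives have a fitted effect of over 65% in size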
In short: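 Calcium-flux read-out in inducible HEK293 T-REx cells expressing D1, dye-loaded 30–90 min at room temperature. Kinetic reads: 180 s after compound (agonist phase), then 180 s after an EC80 dopamine challenge.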

[18] = target: DNA dC->dU-editing enzyme APOBEC-3G (Homo sapiens) (UniProt Q9HC16); test: qHTS for inhibitors of Vif-A3G interactions: Validation (AID 588379)
In short: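 Yellow fluorescence (Ex 488, Em 500-530) of Vif-coexpressing HeLa A3G-eYFP cells, scanned by Acumen cytometer, reports blocked A3G degradation. Cells plated at 700/well overnight at 37 deg C before compound addition, then a further overnight compound incubation at 37 deg C.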

Chain of Galactokinase (Homo sapiens) (P51570 whole entry, looked up): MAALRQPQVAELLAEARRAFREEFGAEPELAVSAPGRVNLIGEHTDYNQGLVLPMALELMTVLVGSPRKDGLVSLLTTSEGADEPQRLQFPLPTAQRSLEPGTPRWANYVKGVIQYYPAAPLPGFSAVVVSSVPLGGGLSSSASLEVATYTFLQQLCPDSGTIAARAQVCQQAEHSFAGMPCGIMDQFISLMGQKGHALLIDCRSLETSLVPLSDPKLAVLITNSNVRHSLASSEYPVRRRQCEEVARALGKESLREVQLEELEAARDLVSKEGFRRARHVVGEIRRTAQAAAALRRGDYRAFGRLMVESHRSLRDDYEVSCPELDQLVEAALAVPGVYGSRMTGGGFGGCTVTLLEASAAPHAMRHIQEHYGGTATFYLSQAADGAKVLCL
Chain of Phosphoglycerate kinase, glycosomal (Trypanosoma brucei brucei) (P07378 whole entry, looked up): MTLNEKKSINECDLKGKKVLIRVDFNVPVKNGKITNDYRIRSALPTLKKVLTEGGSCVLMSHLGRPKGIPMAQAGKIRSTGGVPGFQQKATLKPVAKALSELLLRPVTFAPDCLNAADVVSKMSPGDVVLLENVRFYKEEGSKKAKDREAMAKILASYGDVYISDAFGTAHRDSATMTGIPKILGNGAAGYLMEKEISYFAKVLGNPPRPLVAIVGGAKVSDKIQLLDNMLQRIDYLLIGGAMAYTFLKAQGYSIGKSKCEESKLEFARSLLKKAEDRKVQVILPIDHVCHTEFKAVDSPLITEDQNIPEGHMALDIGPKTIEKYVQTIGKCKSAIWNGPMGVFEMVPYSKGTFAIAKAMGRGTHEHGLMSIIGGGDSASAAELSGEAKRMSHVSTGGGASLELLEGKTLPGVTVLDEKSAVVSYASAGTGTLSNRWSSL
Chain of D(1A) dopamine receptor (Homo sapiens) (P21728 whole entry, looked up): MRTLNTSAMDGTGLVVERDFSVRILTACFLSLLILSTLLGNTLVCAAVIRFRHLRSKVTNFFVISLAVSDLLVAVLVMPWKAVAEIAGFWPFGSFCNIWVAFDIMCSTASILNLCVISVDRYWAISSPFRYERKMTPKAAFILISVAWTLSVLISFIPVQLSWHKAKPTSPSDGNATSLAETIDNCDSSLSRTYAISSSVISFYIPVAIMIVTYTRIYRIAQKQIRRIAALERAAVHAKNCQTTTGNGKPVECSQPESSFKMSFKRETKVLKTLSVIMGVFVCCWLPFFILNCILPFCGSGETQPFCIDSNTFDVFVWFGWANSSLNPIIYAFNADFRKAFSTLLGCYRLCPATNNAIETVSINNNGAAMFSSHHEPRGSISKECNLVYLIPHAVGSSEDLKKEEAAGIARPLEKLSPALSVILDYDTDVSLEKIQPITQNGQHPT
Chain of Thyrotropin-releasing hormone receptor (Homo sapiens) (P34981 whole entry, looked up): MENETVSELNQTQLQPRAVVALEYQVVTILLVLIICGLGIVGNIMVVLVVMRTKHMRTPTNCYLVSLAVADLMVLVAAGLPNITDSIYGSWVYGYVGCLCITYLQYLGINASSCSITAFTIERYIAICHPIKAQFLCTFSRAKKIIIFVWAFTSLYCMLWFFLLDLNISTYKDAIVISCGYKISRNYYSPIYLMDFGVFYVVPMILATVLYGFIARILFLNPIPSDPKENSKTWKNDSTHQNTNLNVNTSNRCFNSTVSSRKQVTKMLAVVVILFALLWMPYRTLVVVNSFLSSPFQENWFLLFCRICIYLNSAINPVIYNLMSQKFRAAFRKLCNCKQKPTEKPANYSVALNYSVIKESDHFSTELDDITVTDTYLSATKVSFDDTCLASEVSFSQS
Chain of phosphoglycerate mutase (Leishmania major) (Q4Q090 1-553): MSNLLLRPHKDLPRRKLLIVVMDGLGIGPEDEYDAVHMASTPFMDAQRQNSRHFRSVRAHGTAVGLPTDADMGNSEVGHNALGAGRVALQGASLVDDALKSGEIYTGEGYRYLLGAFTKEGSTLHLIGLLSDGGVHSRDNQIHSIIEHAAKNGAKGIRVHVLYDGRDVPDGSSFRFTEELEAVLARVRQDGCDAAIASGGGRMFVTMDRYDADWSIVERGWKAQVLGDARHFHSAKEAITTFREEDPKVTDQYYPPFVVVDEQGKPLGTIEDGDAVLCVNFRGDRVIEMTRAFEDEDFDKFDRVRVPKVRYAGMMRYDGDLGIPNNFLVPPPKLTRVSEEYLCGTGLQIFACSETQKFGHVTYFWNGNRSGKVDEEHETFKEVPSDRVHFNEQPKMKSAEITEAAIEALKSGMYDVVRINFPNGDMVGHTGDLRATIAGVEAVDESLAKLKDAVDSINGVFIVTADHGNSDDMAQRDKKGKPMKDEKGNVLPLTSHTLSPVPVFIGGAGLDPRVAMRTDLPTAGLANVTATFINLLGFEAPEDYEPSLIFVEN
Chain of Ubiquitin carboxyl-terminal hydrolase 1 (Homo sapiens) (O94782 whole entry, looked up): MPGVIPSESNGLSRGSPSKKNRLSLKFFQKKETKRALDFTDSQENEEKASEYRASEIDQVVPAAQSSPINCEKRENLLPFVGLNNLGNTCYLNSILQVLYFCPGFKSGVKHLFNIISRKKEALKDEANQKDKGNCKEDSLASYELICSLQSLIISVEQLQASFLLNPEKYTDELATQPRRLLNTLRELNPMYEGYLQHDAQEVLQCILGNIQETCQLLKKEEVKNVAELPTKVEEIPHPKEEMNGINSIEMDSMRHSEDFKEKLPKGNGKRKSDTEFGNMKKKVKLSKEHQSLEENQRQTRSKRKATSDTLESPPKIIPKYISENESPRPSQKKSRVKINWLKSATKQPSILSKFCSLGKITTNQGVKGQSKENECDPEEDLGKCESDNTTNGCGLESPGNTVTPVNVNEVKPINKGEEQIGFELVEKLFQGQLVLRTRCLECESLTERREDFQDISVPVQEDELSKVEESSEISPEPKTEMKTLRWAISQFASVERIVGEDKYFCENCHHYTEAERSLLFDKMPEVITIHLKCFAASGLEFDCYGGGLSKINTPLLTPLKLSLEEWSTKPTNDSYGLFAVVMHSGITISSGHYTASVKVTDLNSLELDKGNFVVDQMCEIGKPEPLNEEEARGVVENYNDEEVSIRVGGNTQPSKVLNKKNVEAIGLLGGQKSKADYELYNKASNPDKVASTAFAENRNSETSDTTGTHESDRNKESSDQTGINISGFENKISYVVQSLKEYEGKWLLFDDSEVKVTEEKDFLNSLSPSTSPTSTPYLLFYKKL
Chain of ATP-dependent 6-phosphofructokinase (Trypanosoma brucei brucei) (O15648 whole entry, looked up): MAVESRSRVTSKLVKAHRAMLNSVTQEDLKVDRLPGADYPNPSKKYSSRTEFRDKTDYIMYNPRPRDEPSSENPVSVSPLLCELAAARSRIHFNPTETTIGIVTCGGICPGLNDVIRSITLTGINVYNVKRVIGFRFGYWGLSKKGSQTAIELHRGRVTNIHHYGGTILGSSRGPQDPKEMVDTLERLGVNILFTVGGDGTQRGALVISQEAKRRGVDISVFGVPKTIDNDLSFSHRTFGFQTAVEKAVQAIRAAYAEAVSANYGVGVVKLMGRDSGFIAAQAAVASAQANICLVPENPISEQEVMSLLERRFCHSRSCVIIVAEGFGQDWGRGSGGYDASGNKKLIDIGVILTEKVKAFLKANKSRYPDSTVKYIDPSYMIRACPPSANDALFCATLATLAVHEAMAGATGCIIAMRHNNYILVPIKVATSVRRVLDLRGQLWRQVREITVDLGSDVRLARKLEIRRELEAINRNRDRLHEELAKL
Chain of Peptidyl-prolyl cis-trans isomerase NIMA-interacting 1 (Homo sapiens) (Q13526 whole entry, looked up): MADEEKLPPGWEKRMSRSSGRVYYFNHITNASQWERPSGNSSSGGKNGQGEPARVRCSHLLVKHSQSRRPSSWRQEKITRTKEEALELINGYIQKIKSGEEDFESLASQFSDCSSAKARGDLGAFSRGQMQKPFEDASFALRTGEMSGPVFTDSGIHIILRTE
Chain of DNA dC->dU-editing enzyme APOBEC-3G (Homo sapiens) (Q9HC16 whole entry, looked up): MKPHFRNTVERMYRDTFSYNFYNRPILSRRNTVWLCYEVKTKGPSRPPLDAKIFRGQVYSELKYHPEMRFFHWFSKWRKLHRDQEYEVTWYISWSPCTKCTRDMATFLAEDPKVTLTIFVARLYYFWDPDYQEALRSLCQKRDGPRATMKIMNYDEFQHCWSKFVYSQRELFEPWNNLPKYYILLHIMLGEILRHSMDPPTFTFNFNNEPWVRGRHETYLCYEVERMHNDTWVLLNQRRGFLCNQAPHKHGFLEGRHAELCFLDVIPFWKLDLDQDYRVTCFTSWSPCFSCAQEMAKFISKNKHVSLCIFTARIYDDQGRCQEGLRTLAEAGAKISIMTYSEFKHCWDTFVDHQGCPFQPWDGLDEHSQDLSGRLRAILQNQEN

## CCCN(CCC)C1CCc2ccc(O)cc2C1 (configuration not stated)
[1]
  outcome: inactive
[2]
  outcome: inactive
[3]
  Potency: inactive
[4]
  activation: -5.19% (inactive)
[5]
  outcome: inactive
  viability change: -3.98%
[6]
  outcome: inactive
[7]
  outcome: inactive
[8]
  outcome: inactive
[9]
  outcome: inactive
[10]
  outcome: inactive
[11]
  outcome: inactive
[12]
  Potency: inactive
[13]
  Potency: inactive
[14]
  outcome: inactive
[15]
  Potency: inactive

## COC(C)(C)CCCC(C)C/C=C/C(C)=C/C(=O)OC(C)C (configuration not stated)
[16]
  Potency: inactive

## NC1=NC(=O)N2CC12 (configuration not stated)
[16]
  Potency: inactive

## NCCc1c[nH]c2ccccc12
[17]
  Potency: inactive
[2]
  outcome: inactive
[4]
  activation: -0.438% (inactive)
[5]
  outcome: inactive
  viability change: -0.0651%
[6]
  outcome: inactive
[7]
  outcome: inactive
[8]
  outcome: inactive
[9]
  outcome: inactive
[10]
  outcome: inactive
[11]
  outcome: inactive
[12]
  Potency: inactive
[14]
  outcome: inactive
[15]
  Potency: inactive

## Cc1ccc(Cl)c(O)c1
[16]
  Potency: inactive

## C[C@@H]1O[C@H](C[N+](C)(C)C)C[C@H]1O
[1]
  outcome: inactive
[17]
  Potency: inactive
[3]
  Potency: inactive
[4]
  activation: 20.8% (inactive)
[5]
  outcome: inactive
  viability change: -6.13%
[6]
  outcome: inactive
[7]
  outcome: inactive
[8]
  outcome: inactive
[9]
  outcome: inactive
[10]
  outcome: inactive
[11]
  outcome: inactive
[12]
  Potency: inactive
[13]
  Potency: inactive
[14]
  outcome: inactive
[15]
  Potency: inactive

## CN(C)[C@@H]1C(=O)C(C(N)=O)=C(O)[C@@]2(O)C(=O)C3=C(O)c4c(O)cccc4[C@@](C)(O)[C@H]3[C@H](O)[C@@H]12
[16]
  Potency: inactive

## CC[N+]1(CCOC(=O)C(O)(c2ccccc2)c2ccccc2)CCCCC1
[16]
  Potency: inactive

## COC(=O)[C@@H](N)CCCN=C(N)N[N+](=O)[O-]
[1]
  outcome: inactive
[17]
  Potency: inactive
[2]
  outcome: inactive
[3]
  Potency: inactive
[5]
  outcome: inactive
  viability change: -8.47%
[6]
  outcome: inactive
[9]
  outcome: inactive
[10]
  outcome: inactive
[11]
  outcome: inactive
[12]
  Potency: inactive
[13]
  Potency: inactive
[14]
  outcome: inactive
[15]
  Potency: inactive
[18]
  outcome: inactive

## Cc1c(C(=O)c2cccc3ccccc23)c2cccc3c2n1[C@H](CN1CCOCC1)CO3
[17]
  Potency: inactive
[2]
  outcome: inactive
[4]
  activation: -3.25% (inactive)
[7]
  outcome: inactive
[8]
  outcome: inactive
[10]
  outcome: inactive
[11]
  outcome: inactive
[15]
  Potency: 15.8 µM (active)

## CCCCCCCCCCCCCCCC[N+](C)(C)C
[16]
  Potency: inactive
[13]
  Potency: 22.4 µM (active) and 31.6 µM (active)

## CC(C)Oc1cccnc1N(C)C1CCN(Cc2ccccc2)CC1
[1]
  outcome: inactive
[2]
  outcome: inactive
[3]
  Potency: inactive
[4]
  activation: 0% (inactive)
[5]
  outcome: inactive
  viability change: 1.23%
[6]
  outcome: inactive
[7]
  outcome: inactive
[8]
  outcome: inactive
[9]
  outcome: inactive
[10]
  outcome: inactive
[11]
  outcome: inactive
[12]
  Potency: inactive
[14]
  outcome: inactive
[15]
  Potency: inactive

## O=C(N[C@H]1CN2CCC1CC2)c1ccc(Cl)cc1
[1]
  outcome: inactive
[17]
  Potency: inactive
[2]
  outcome: inactive
[3]
  Potency: inactive
[5]
  outcome: inactive
  viability change: -3.51%
[6]
  outcome: inactive
[9]
  outcome: inactive
[10]
  outcome: inactive
[11]
  outcome: inactive
[12]
  Potency: inactive
[14]
  outcome: inactive
[15]
  Potency: inactive

## O=C(O)CC[N+](=O)[O-]
[1]
  outcome: inactive
[17]
  Potency: inactive
[2]
  outcome: inactive
[3]
  Potency: inactive
[6]
  outcome: inactive
[7]
  outcome: inactive
[8]
  outcome: inactive
[9]
  outcome: inactive
[10]
  outcome: inactive
[11]
  outcome: inactive
[12]
  Potency: inactive
[14]
  outcome: inactive
[15]
  Potency: inactive
